Lamin A splicing: modulators of lamin A splicing | HeLa LMNA splicing GFP/RFP minigene ratio, 48 h | Potency, µM (top dose mostly 46.1 µM), without a hit: top-dose ratio change, negative = inhibition, hits mostly inhibitors | 0.01% of 200,000 active | AID 1487; active means well fitted inhibition curve with a large enough effect in the signal ratio, with a control signal flat, not every such curve was filed as active; inconclusive means small, poorly fitted or top-dose-only effect, or effect the other way, or a change in a side signal; the % refers to the signal ratio
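S3 HeLa stable clones carrying a lamin A-EGFP splicing minigene plus DsRed2 were seeded at 600 cells/well in Opti-MEM with 2% FBS, pin-dosed and incubated 48 h at 37°C. Acumen cytometry (488 nm) gave the GFP/RFP total-intensity ratio.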
GAA glycogen mod: inhibitors or activators of human alpha-glucosidase glycogen cleavage; recombinant GAA, glycogen substrate, Amplex Red glucose oxidase fluorescence; Potency, µM (series often up to 76.4 µM), for the others: at the top dose activity change, negative = inhibition, most hits filed as inhibitors; 0.38% of 300,000 active; AID 2100;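 further: 0% = full enzyme reaction and -100% = no-enzyme basal signal; the screen sought inhibitors and activators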
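qHTS, 1536-well; enzyme 4 nM final; cpd up to 77 uM; substrate bovine liver glycogen 30 ug; 50 mM citrate/phosphate pH 5.0, 0.01% Tween-20; 37 C, 40 min; Amplex Red detection 45 min RT; Hill fit → AC50.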
GAA inhib: alpha-glucosidase (human) inhibition | purified human GAA, 4-MU-alpha-glucoside fluorescence | Potency, µM (series often up to 76.9 µM), for the others: top-dose activity change, negative = inhibition, usual class: inhibitors | 0.005% of 200,000 active;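 further: plate controls were uninhibited enzyme wells for no effect and no-enzyme background for full effect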
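Read-out is 4-methylumbelliferone fluorescence (Ex 365/Em 440 nm) after NaOH/glycine stop at pH 10. Enzyme 4 nM, substrate 400 uM, pH 5.0 citrate buffer, 20 min room temperature; AC50 from Hill-equation concentration-response.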
N370S GC: N370S glucocerebrosidase modulation, Gaucher chaperone candidate; P04062; N370S GC spleen homogenate, 4MU-glucoside fluorescence; Potency, µM (highest dose often 59.4 µM), for inactives: at the top dose activity change, negative = inhibition, actives largely listed as inhibitors; 0.092% of 330,000 active;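 further: 0% = full enzyme activity and -100% = no enzyme basal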
GAA spleen mod: lysosomal alpha-glucosidase (human) modulation | P10253 | human spleen homogenate, 4-MU-alpha-glucoside fluorescence | Potency, µM (doses to about 79.9 µM), inactives show at the top dose activity change, negative = inhibition, usual class: inhibitors | 0.006% of 240,000 active | AID 2112;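 further: 0% = enzyme with vehicle and -100% = no enzyme basal signal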
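Enzyme source: human spleen homogenate, 1 ug/well. Buffer 50 mM citric acid/K phosphate pH 5.0, 0.01% Tween-20. 4-MU-alpha-glucoside 1 mM; 37 C x 40 min; NaOH/glycine stop; fluorescence.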
* hit, by the source's call; ! = not confirmed by another sample; [ ] = remark or other dose. The list is not random: actives were taken first. Their share in the collection is about 0.41%. Unless noted, the call rests on the fitted dose curve; in most records, active means well fitted curve in the direction sought with a large enough effect; inconclusive means small, poorly fitted or top-dose-only effect, or another doubt; inactive means no such curve, though single readings can be large; an effect the other way counts as inactive or inconclusive. Unless noted, on the % scale 0 is the no-effect control and ±100 the full control effect; potency means the concentration at half of the fitted maximal effect.

What do the screens show for `Cc1ccccc1Nc1nc(NCc2ccco2)c2ccccc2n1`?
Lamin A splicing: inconclusive; GAA glycogen mod: -2%; GAA inhib: -3%; N370S GC: 20µM*; GAA spleen mod: -1%

How did Cc1ccc(C(=O)C(NC(=O)c2ccco2)Nc2sc3c(c2C(N)=O)CCCC3)cc1 (centres undefined) do in these assays?
Lamin A splicing: -7%; GAA glycogen mod: 25µM*; GAA inhib: -7%; N370S GC: -4%; GAA spleen mod: -11%

What do the screens show for `CN1CCN(Cc2nc3ccccc3c(=O)n2Cc2nc(-c3ccc4ccccc4c3)cs2)CC1`?
Lamin A splicing: inconclusive; GAA glycogen mod: 13%; GAA inhib: inconclusive; N370S GC: 11µM*; GAA spleen mod: -8%

How did COc1cc(C(C(=O)NC(C)(C)C)N(C(=O)CNC(=O)c2cccs2)c2ccccc2)cc(OC)c1OC (centres undefined) do in these assays?
Lamin A splicing: -5%; GAA glycogen mod: -1%; GAA inhib: 6%; N370S GC: 13µM*; GAA spleen mod: 3%

What do the screens show for `CCOc1ccccc1CNC(=O)c1ccc(Cn2c(SCc3ccccc3)nc3cccnc32)cc1`?
GAA glycogen mod: -3%[76.3 µM]

What do the screens show for `COc1ccc(N2C(=O)CC(Nc3ccc(N4CCOCC4)cc3)C2=O)c(OC)c1` (centres undefined)?
Lamin A splicing: 8%; GAA glycogen mod: inconclusive; GAA inhib: inconclusive; N370S GC: 25%; GAA spleen mod: -4%

What do the screens show for `Cc1cc(NS(=O)(=O)c2ccccc2)c([N+](=O)[O-])cc1C`?
Lamin A splicing: 6%; GAA glycogen mod: -9%; GAA inhib: -4%; N370S GC: 29%; GAA spleen mod: 4%

What do the screens show for `COc1ccc2[nH]cc(CCNc3nc(-c4cccnc4)nc4ccccc34)c2c1`?
Lamin A splicing: inconclusive; N370S GC: 13µM*; GAA spleen mod: -4%

How did CN1CCC(=O)N(C(CSc2ccc(Br)cc2)Cc2ccccc2)CC1 (centres undefined) do in these assays?
N370S GC: -5%; GAA spleen mod: -8%

How did CC(=O)OCC1OC(Oc2cc(OC(C)=O)c3c(=O)cc(-c4ccc(OC(C)=O)c(OC(C)=O)c4)oc3c2)C(OC(C)=O)C(OC(C)=O)C1OC(C)=O (centres undefined) do in these assays?
N370S GC: -18%; GAA spleen mod: 0%

What do the screens show for `Cc1cccc(NC(=O)CSc2nc3n[nH]c(C)c3c(=N)n2-c2cccc(Cl)c2)c1`?
Lamin A splicing: 14%[46 µM]

Results for CC(C)C[C@H](NC(=O)[C@@H]1CCCN1C(=O)[C@H](Cc1ccccc1)NC(=O)[C@H](C)NC(=O)[C@H](CCC(=O)O)NC(=O)[C@H](C)NC(=O)[C@H](CO)NC(=O)[C@H](CCC(=O)O)NC(=O)[C@H](CC(=O)O)NC(=O)[C@H](CCC(=O)O)NC(=O)[C@H](C)NC(=O)CNC(=O)[C@H](CC(N)=O)NC(=O)[C@@H]1CCCN1C(=O)[C@H](Cc1ccc(O)cc1)NC(=O)[C@@H](NC(=O)[C@H](CCCCN)NC(=O)[C@@H](NC(=O)[C@@H]1CCCN1C(=O)[C@@H](N)CCCNC(=N)N)C(C)C)C(C)C)C(=O)N[C@@H](CCC(=O)O)C(=O)N[C@@H](Cc1ccccc1)C(=O)O ?
N370S GC: -1%; GAA spleen mod: 4%

What do the screens show for `Cc1ccc(-c2nnc(Nc3ccc(O)cc3)c3ccccc23)cc1S(=O)(=O)NCC1CCCO1` (centres undefined)?
GAA glycogen mod: 16µM*

How did COC(=O)C1CSc2[nH]c(=O)sc2C1c1ccc(O)c(OC)c1 (centres undefined) do in these assays?
Lamin A splicing: -6%; GAA glycogen mod: 16µM*; GAA inhib: 0%; N370S GC: 12%; GAA spleen mod: 3%

Results for Cc1coc2cc3oc(=O)c(CCC(=O)NCc4ccc(Cl)cc4)c(C)c3cc12 ?
GAA glycogen mod: 3%[76.3 µM]

Results for COc1ccc(C)cc1NCc1cccc(OC)c1OC ?
Lamin A splicing: -4%; GAA glycogen mod: -27%; GAA inhib: inconclusive; N370S GC: 27%; GAA spleen mod: -7%

How did OCC1CCCN(C(=S)Nc2ccc(OC(F)F)cc2)C1 (centres undefined) do in these assays?
Lamin A splicing: -7%; GAA glycogen mod: 12%; GAA inhib: 3%; N370S GC: -3%; GAA spleen mod: -7%

How did COc1ccc(S(=O)(=O)Nc2ccc(O)c3ccccc23)cc1 do in these assays?
Lamin A splicing: inconclusive; GAA glycogen mod: 9.9µM*; GAA inhib: 5%; N370S GC: 1%; GAA spleen mod: 6%

What do the screens show for `Cc1ccc(NC(=O)Cn2c(-c3ccc4c(c3)OCO4)cn(-c3ccccc3)c2=O)cc1`?
GAA glycogen mod: 8%[76.3 µM]

What do the screens show for `Cc1cc(NC(=O)NC2(C(F)(F)F)Oc3ccc(Cl)cc3O2)no1` (centres undefined)?
Lamin A splicing: inconclusive; GAA glycogen mod: 7.1µM*; GAA inhib: -1%; N370S GC: -6%; GAA spleen mod: -2%

What do the screens show for `CCOc1ccc(C(=O)c2cn(Cc3ccc(OC)cc3)c3cc(OC)c(OC)cc3c2=O)cc1`?
GAA glycogen mod: -8%[76.3 µM]

What do the screens show for `CCOC(=O)c1oc2c(O)c(O)ccc2c(=O)c1-c1nncn1-c1ccccc1`?
Lamin A splicing: 5%; GAA glycogen mod: 35µM*; GAA inhib: -12%; N370S GC: -7%; GAA spleen mod: -6%

Results for COC(=O)c1c(NC(=O)COC(=O)CCNS(=O)(=O)c2ccc(NC(C)=O)cc2)sc(C)c1C ?
N370S GC: 8.9µM*

Results for Cc1cc(=O)[nH]c2ccc(S(=O)(=O)Nc3ccc(O)cc3)cc12 ?
GAA glycogen mod: 7.1µM*; N370S GC: inconclusive

What do the screens show for `COC(=O)CNc1c(-c2ccccc2)nc2ccc(Br)cn12`?
Lamin A splicing: 5%; GAA glycogen mod: inconclusive; GAA inhib: -8%; N370S GC: 11µM*; GAA spleen mod: -7%

What do the screens show for `O=C(O)c1ccc(O)c(O)c1`?
GAA glycogen mod: 5µM*; GAA inhib: -13%; N370S GC: 11%; GAA spleen mod: -10%

Results for O=C(NC1=NCCS1)C1Cc2ccccc2CN1C(=O)c1ccccc1 (centres undefined) ?
Lamin A splicing: -4%; GAA glycogen mod: 4µM*; GAA inhib: -10%; N370S GC: 5%; GAA spleen mod: -1%

What do the screens show for `COCCNc1c(-c2ccc(O)cc2)nc2ccc(Cl)cn12`?
Lamin A splicing: -20%; GAA glycogen mod: 10µM*; GAA inhib: 1%; N370S GC: inconclusive; GAA spleen mod: -13%

How did O=C(CCC(=O)N1CC2CCCN2c2ccccc21)NCc1ccccc1F (centres undefined) do in these assays?
Lamin A splicing: -8%[46 µM]

Results for CC1CCC2C(=O)N3C(CCC(C)C3c3ccc(-c4ccco4)cc3)C(=O)N2C1c1ccc(-c2ccco2)cc1 (centres undefined) ?
N370S GC: -5%[12.8 µM]; GAA spleen mod: -7%[17.4 µM]

What do the screens show for `CCOC(=O)CCCCC(=O)c1[nH]c(=O)[nH]c1CSc1nc(-c2ccccc2)c(C#N)c(=O)[nH]1`?
Lamin A splicing: -1%; GAA glycogen mod: 35µM*; GAA inhib: inconclusive; N370S GC: 3%; GAA spleen mod: -22%
